Data reported in PubChem BioAssay (EPA / NIEHS).
Values joined by “and” are separate entries in the source; they are usually repeats but may differ in a detail not shown here. Equal values may be shown once. Results filed as inconclusive are left out. A structure can be active in one record and inactive in another. Active and inactive are the calls of the source. Rule for the calls, unless noted: active = hit-call score of the fitted dose curve at least 0.9, where 1 is the maximum; inactive = score below 0.9.

Legend:
[1] = CCTE_Shafer_MEA_acute_burst_percentage_mean: CCTE's Neural Acute Assay for Percentage of Spikes in a Burst, Shafer Lab (AID 2284017);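 for AC50: curve fitted for loss of signal so potency reflects decreased burst percentage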
Summary of the method: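 Compounds were tested at 0.03-40 uM on primary rat cortical neuron networks grown over microelectrodes, with at least three wells per compound. Spontaneous firing was recorded for 40 min before and 40 min after dosing, and the change in burst percentage was computed per well.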

[2] = CCTE_Shafer_MEA_acute_per_network_burst_spike_number_std: CCTE's Neural Acute Assay for Standard Deviation of Number of Spikes in a Network Burst, Shafer Lab (AID 2284020);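 note: fitted for decrease in spike-number SD versus DMSO so actives lower it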
Summary of the method: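 Rat cortical cultures, DIV 13/15, 37 C; 20-min stabilisation, 40-min baseline, compound 0.03-40 uM, 40-min re-record. Spikes detected at 8x rms noise (300-5000 Hz band-pass). Readout: % change from baseline in per-burst spike-number SD.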

[3] = CCTE_Shafer_MEA_acute_per_network_burst_electrodes_number_mean: CCTE's Neural Acute Assay for Mean Number of Electrodes in a Network Burst, Shafer Lab (AID 2284021);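 note: curves fitted for decreases only so hits reduce electrodes per burst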
Summary of the method: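 Cultures of rat cortex neurons were exposed on DIV 13 or 15 to compounds at 0.03-40 uM in at least three wells each. Activity over 40 min before and 40 min after exposure at 37 C gave the percent change in electrodes per network burst.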

[4] = CCTE_Shafer_MEA_acute_network_burst_percentage: CCTE's Neural Acute Assay for Percentage of Network Bursts, Shafer Lab (AID 2284022);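 note: curves fitted for loss so actives lower network burst percentage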
Summary of the method: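 Cortical neurons from rat were grown over microelectrode arrays and used on day 13 or 15 in vitro. Wells with at least 10 active electrodes received test chemical at 0.03-40 uM. Activity during 40 min of exposure was compared with the preceding 40-min baseline.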

[5] = CCTE_Shafer_MEA_acute_cross_correlation_area: CCTE's Neural Acute Assay for Area of Cross Correlation, Shafer Lab (AID 2284024);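 note: area under pooled inter-electrode spike cross-correlation near zero lag as percent change from own baseline; curves fitted for loss of cross-correlation area so actives lower synchrony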
Summary of the method: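 Acute exposure of mature rat cortical networks (day 13 or 15 post-plating) to 0.03-40 uM compound. Spontaneous spiking on MEA, 40 min pre- and post-dose at 37 C.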

[6] = CCTE_Shafer_MEA_acute_cross_correlation_HWHM: CCTE's Neural Acute Assay for Cross Correlation at Half Width at Half Maximum, Shafer Lab (AID 2284026);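 note: percent change per well from pre-dose baseline in spike cross-correlogram half width; hits are a decrease in cross-correlogram half width relative to DMSO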
Summary of the method: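 Primary cortex (rat), MEA, DIV 13/15; compound 0.03-40 uM; 40 min pre + 40 min post at 37 C; spike threshold 8x rms; wells need ≥10 active electrodes; endpoint = % change in cross-correlogram HWHM vs baseline, DMSO negative control.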

[7] = CCTE_Shafer_MEA_acute_synchrony_index: CCTE's Neural Acute Assay for Synchrony, Shafer Lab (AID 2284027);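 note: network synchrony index of spontaneous spiking in primary rat cortical neurons on MEAs; fitted for loss of signal so actives lower synchrony relative to DMSO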
Summary of the method: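 Plates equilibrated 20 min at 37 C, baseline recorded 40 min, compound (0.03-40 uM) added, then 40 min more recorded. Cells: primary rat cortical neurons, DIV 13 or 15. Per-well synchrony index change analysed in negative direction against DMSO.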

[8] = CCTE_Shafer_MEA_dev_per_burst_spike_percent: CCTE's Neural Network Formation Assay for Percent of Spikes in a Burst, Shafer Lab (AID 2284032);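 for AC50: fitted as a decrease in burst spike percentage below DMSO baseline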
Summary of the method: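 Value is trapezoidal AUC over recordings on days 5, 7, 9 and 12 of the well-mean fraction of spikes falling in single-electrode bursts; rat cortical cultures exposed continuously from plating, treatment renewed DIV 5 and 9, fitted downward against DMSO.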

[9] = CCTE_Deisenroth_AIME_384WELL_CTox_Active: Cytotoxicity Assessment (CTOX) in CCTE's 384-well Estrogen Receptor Transactivation Assay with AIME metabolic competence (metabolism positive), Deisenroth Lab (AID 2284037; active = hit-call score of the fitted dose curve at least 0.9, where 1 is the maximum;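 note: chemicals first conditioned 2 h by alginate-bound induced rat liver S9 before cells; activity means signal loss indicating cell death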)
Summary of the method: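 Chemicals pre-incubated 2 hours with alginate-immobilised phenobarbital/beta-naphthoflavone-induced male Sprague Dawley rat liver S9, then conditioned medium applied 24 hour to VM7Luc4E2 cells. Viability by fluorogenic protease substrate; 10-point series 0.002 - 200 uM.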

[10] = biological target: Estrogen receptor (Homo sapiens) (UniProt P03372); test: CCTE_Deisenroth_AIME_384WELL_LUC_Active: CCTE's 384-well Estrogen Receptor Transactivation Assay with AIME metabolic competence (ERTA luciferase; metabolism positive), Deisenroth Lab (AID 2284030; active = hit-call score of the fitted dose curve at least 0.9, where 1 is the maximum)
Summary of the method: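 In this metabolism-positive format, a 2-hour exposure to alginate-immobilized rat S9 precedes a 24 hour luciferase transactivation readout in VM7Luc4E2 cells. Dosing spans 10 concentrations from 0.002 to 200 uM.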

Measured: AC50

Sequence of Estrogen receptor (Homo sapiens) (P03372 whole entry, looked up): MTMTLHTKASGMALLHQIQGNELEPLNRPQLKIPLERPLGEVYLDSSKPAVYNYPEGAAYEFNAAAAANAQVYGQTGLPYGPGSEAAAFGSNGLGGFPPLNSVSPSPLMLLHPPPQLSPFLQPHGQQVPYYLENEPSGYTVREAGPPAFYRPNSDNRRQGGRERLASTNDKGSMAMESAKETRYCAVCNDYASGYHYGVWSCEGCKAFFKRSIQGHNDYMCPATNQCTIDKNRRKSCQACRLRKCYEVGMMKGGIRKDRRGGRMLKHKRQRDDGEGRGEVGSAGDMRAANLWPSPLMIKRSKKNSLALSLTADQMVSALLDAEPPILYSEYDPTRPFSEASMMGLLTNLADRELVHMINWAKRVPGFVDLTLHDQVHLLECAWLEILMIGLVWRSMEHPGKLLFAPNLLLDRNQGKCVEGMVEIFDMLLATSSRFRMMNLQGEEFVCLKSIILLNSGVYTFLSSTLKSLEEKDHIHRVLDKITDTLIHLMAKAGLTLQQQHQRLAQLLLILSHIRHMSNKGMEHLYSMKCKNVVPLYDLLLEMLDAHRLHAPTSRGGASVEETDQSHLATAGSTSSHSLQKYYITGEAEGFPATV

COP(=O)(OC)C(O)C(Cl)(Cl)Cl (stereo not drawn)
inactive: [1] | [2] | [3] | [4] | [5] | [7] | [8]
active: [6] 15 µM | [8] 50 µM

C=C(C)[C@H]1Cc2c(ccc3c2O[C@@H]2COc4cc(OC)c(OC)cc4[C@@H]2C3=O)O1
active: [6] 30.7 µM | [7] 20 µM | [8] 24.4 nM and 20.6 nM
not listed: [9] | [10]
inactive: all other assays above

COP(=O)(NC(C)=O)SC (stereo not drawn)
active: [1] 0.792 µM | [2] 0.299 µM | [7] 0.804 µM
inactive: [1] | [2] | [3] | [4] | [5] | [6] | [7] | [8] | [9]

CCc1cccc(C)c1N(C(=O)CCl)C(C)COC (stereo not drawn)
active: [1] 10.9 µM | [2] 10.8 µM | [3] 5.76 µM | [4] 21.9 µM | [6] 26.9 µM | [7] 8.13 µM
inactive: [5]

CC(C)N(C(=O)SCC(Cl)=C(Cl)Cl)C(C)C
inactive: [5]
active: [1] 20 µM and 15 µM | [2] 10.2 µM and 9.26 µM | [3] 11.5 µM and 5.51 µM | [4] 25.7 µM and 20 µM | [6] 20 µM and 15 µM | [7] 20 µM and 19 µM | [8] 24.4 µM

C[N+]1(C)CCCCC1
not listed: [9] | [10]
inactive: all other assays above

CCOP(=S)(Oc1cnc(C(C)(C)C)nc1)OC(C)C (stereo not drawn)
inactive: [5]
active: [1] 35.6 µM | [2] 28 µM | [3] 20 µM | [4] 24.6 µM | [6] 26.9 µM | [7] 31 µM | [8] 89.1 µM and 12.9 µM

COP(=O)(OC)SCn1c(=O)oc2cc(Cl)cnc21
inactive: [10] | [9]

CCOP(=S)(OCC)Oc1ccc([N+](=O)[O-])cc1
inactive: [8]

CC1(C(=O)Nc2ccc(O)c(Cl)c2Cl)CCCCC1
inactive: [9]

CCOP(=O)(OCC)Oc1cc(C)nc(C(C)C)n1
inactive: [8]

CNC(=O)ON=C(SC)C(=O)N(C)C
inactive: [1] | [2] | [3] | [4] | [6] | [7]

CC(Oc1cccc(Cl)c1)C(=O)O (stereo not drawn)
inactive: [8]

COc1ccc(C(=CC(=O)N2CCOCC2)c2ccc(Cl)cc2)cc1OC
inactive: [9]

CCOP(=S)(OCC)OC(Cl)C(Cl)(Cl)Cl (stereo not drawn)
active: [8] 50 µM and 19 µM

CCCSP(=O)(OCC)Oc1ccc(Br)cc1Cl (stereo not drawn)
inactive: [8] | [9]

CCOP(=O)(SC(C)CC)N1CCSC1=O (stereo not drawn)
inactive: [8] | [9]

O=C(O)c1cc(Oc2ccc(C(F)(F)F)cc2Cl)ccc1[N+](=O)[O-]
not listed: [8] | [10]
inactive: all other assays above

CC(COc1ccc(Oc2ccccc2)cc1)Oc1ccccn1 (stereo not drawn)
inactive: [5] | [9]
active: [1] 10.3 µM | [2] 10.1 µM | [3] 20 µM | [4] 32.7 µM | [6] 8.8 µM | [7] 20 µM

CON=C(C(=O)OC)c1ccccc1CON=C(C)c1cccc(C(F)(F)F)c1
active: [1] 1.12 µM | [2] 0.59 µM | [3] 13.5 µM | [5] 162 nM | [6] 0.278 µM | [7] 2.25 µM | [8] 1.11 µM and 1.32 µM | [9] 19.8 µM

CCCCOC(=O)[C@@H](C)Oc1ccc(Oc2ccc(C#N)cc2F)cc1
inactive: [10] | [9]

CCOP(=S)(OCC)Oc1cc(C)nc(C(C)C)n1
inactive: [8]
active: [8] 50 µM

CCC(=O)Nc1ccc(Cl)c(Cl)c1
active: [9] 19.8 µM

N#CSCSC#N
active: [1] 27 µM | [4] 30.5 µM | [7] 28.4 µM
not listed: [8] | [10]
inactive: all other assays above

CCOP(=O)(NC(C)C)Oc1ccc(SC)c(C)c1 (stereo not drawn)
inactive: [2] | [3] | [4] | [5] | [7] | [8]
active: [1] 30.2 µM | [8] 40.7 µM

CCOP(=S)(OCC)Oc1ccc2c(C)c(Cl)c(=O)oc2c1
inactive: [5] | [9]
active: [1] 3.9 µM | [2] 4.38 µM | [3] 4.12 µM | [4] 27.2 µM | [6] 2.38 µM | [7] 6.95 µM | [8] 50 µM

CCC(=NOC/C=C/Cl)C1=C(O)CC(C2CCOCC2)CC1=O (stereo not drawn)
inactive: [9]

CC1=NNC(=O)N(/N=C/c2cccnc2)C1
not listed: [10]
inactive: all other assays above

COP(=O)(OC)OC(Br)C(Cl)(Cl)Br (stereo not drawn)
active: [8] 7.85 µM and 19.1 µM

Nc1nc(N)nc(NC2CC2)n1
inactive: [9]

CCCSP(=O)(OCC)SCCC
active: [8] 50 µM and 50.5 µM

S=C1NCCN1
inactive: [8]

C#CC(C)(C)NC(=O)c1cc(Cl)cc(Cl)c1
inactive: [9]

CCCCSP(=O)(SCCCC)SCCCC
active: [8] 31.1 µM and 49.9 µM
